In PubChem BioAssay:
Unmarked numbers belong to inactive results.

Assay: growth of efflux-deficient E. coli DRC39 – strain DRC39, OD650, 24 h, E. coli filamentation inducers, primary screen (AID 1178);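 also: growth measured as culture turbidity by optical density at 650 nm; test concentration not given here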
Conditions: E. coli DRC39 acrAB, higher = more signal, called active from +8 up or from −8 down

SMILES	z-score
CC(CCN1CCCCc2nc(C)c(C)cc21)=NOC[C@@H](C)[C@H](OCc1ccccc1)C(C)C	-1.22
COC(=O)CC=C[C@@H](C)[C@@H](C=NO[C@@H]1O[C@H](COC(C)=O)[C@@H](OC(C)=O)[C@H](OC(C)=O)[C@H]1OC(C)=O)OC	-1.03
CO[C@@H]1COC(=O)[C@H](CCSC)NC(=O)CC=C[C@@H](C)COC(=O)CCC[C@H]1C	0.104
CCCNC(=O)OC[C@H]1O[C@H](CCON=C(C)CCC(=O)OC[C@H]2O[C@H](c3ccccc3)C=C[C@@H]2Oc2ccc(OC)cc2)C=C[C@@H]1Oc1ccc(OC)cc1	0.629
CCN1C(=O)[C@@H]2[C@H]3C(=CC[C@@H]2C1=O)C1(OCCCO1)[C@H]1O[C@H]1[C@H]3O	-0.124
O=C1[C@H]2[C@H]3[C@H](O)[C@H](O)CC(=NOC[C@@H](O)COCc4ccco4)[C@H]3CC[C@H]2C(=O)N1Cc1ccccc1	-0.194
CO[C@H]1COC(=O)[C@@H](C)COC(=O)[C@H](C)NC(=O)CC=C[C@H]1C	0.618
C[C@H]1COC(=O)[C@@H]2CCCN2C(=O)[C@@H](C)COC(=O)[C@H](Cc2ccccc2)NC1=O	0.0861
COC(=O)CC=C[C@@H](C)[C@H](OCc1cccc(-c2ccccc2)c1)C1CCCCC1	-0.933
C=CC[C@@H]1C=C[C@H](ON=C(C)CCC(=O)OC[C@H]2O[C@H](C#Cc3ccccc3)C=C[C@@H]2Oc2ccc(C)cc2)[C@@H](CO)O1	0.911
CON=C[C@@H](NS(=O)(=O)c1ccc(C)cc1)[C@H](C)C=CCC(=O)OC	0.717
CO[C@@H]1COC(=O)CC=C[C@H](C)[C@H](OC)COC(=O)[C@H](C)NC(=O)CC=C[C@H]1C	0.853
CC(CCC(=O)OC[C@H]1O[C@H](C#Cc2ccccc2)C=C[C@@H]1Oc1ccc(C)cc1)=NO[C@H](C)c1cn([C@H](CO)Cc2ccccc2)nn1	0.348
CCOC(=O)[C@H](Cc1ccccc1)NC(=O)CCC1CC(OC(=O)NCc2cccc3ccccc23)CC2(CCCC(COC(=O)NCC(c3ccccc3)c3ccccc3)O2)O1 (stereo partly specified)	-0.371
CC(C)=CCCC(C)=CCON=C1C[C@@H](O)[C@@H](O)[C@@H]2[C@@H]3C(=O)N(C[C@@H]4CCCO4)C(=O)[C@@H]3CC[C@H]12	-0.169
COC(=O)[C@H]1O[C@@H](c2c(OC)c(OC)c(C)c(OC)c2OC)[C@H](C)[C@@H](O)[C@H]1C	0.968
COc1ccc(O[C@H]2C=C[C@@H](c3ccccc3)O[C@@H]2COC(=O)CCC(C)=NOC[C@@H](O)[C@H]2O[C@@H]3OC(C)(C)O[C@@H]3[C@H]2O)cc1	1.18
CCOC(=O)[C@H](CC(C)C)NC(=O)CCC1CC(OC(=O)NCCc2ccc(F)cc2)CC2(CCCC(COC(=O)NCC3CCCCC3)O2)O1 (stereo partly specified)	-0.0313

SMILES	z-score
CC(C)=CCCC(C)=CCON=C1C[C@@H](O)[C@@H](O)[C@@H]2[C@@H]3C(=O)N(C4CCCCC4)C(=O)[C@@H]3CC[C@@H]12	0.0915
COC(=O)CC=C[C@@H](C)[C@@H](C=NOC[C@H]1O[C@H](c2ccccc2)C=C[C@@H]1Oc1ccc(OC)cc1)NS(=O)(=O)c1ccc(C)cc1	-1.01
CCc1cc2c(nc1CC)CCN(CCC(C)=NO[C@H](C)c1cn([C@@H]3COC[C@H]3O)nn1)C2	0.415
CCOC(=O)NN=C1C[C@@H](O)[C@@H](O)[C@@H]2[C@@H]3C(=O)N(Cc4ccc5c(c4)OCO5)C(=O)[C@@H]3CC[C@H]12	0.298
CO[C@H]1COC(=O)CC=C[C@H](C)[C@@H](OC)COC(=O)[C@@H](C)NC(=O)CC=C[C@@H]1C	0.0013
CO[C@@H]1COC(=O)CC=C[C@@H](C)[C@@H]2C=C[C@H](O)[C@@H](COC(=O)CC=C[C@H]1C)O2	0.619
CCOC(=O)[C@H](CC(C)C)NC(=O)CCC1CC(OC(=O)NCCc2ccc(F)cc2)CC2(CCCC(COC(=O)NCCc3ccccc3OC)O2)O1 (stereo partly specified)	0.61
CCCNC(=O)OC[C@H]1O[C@H](CCON=C(C)CCN2CCCc3nc(C)c(C)cc32)C=C[C@@H]1Oc1ccc(OC)cc1	0.908
CCC(=O)[C@@]1(O)C(=O)N2C(=C3C(=O)OCC[C@@H]31)N(Cc1ccccc1)C(C)=C(C(=O)OC)[C@H]2c1ccccc1	0.533
CC(C)(C)N1C(=O)[C@H]2[C@H]3[C@H](O)C=CC(=O)[C@@H]3CC[C@H]2C1=O	-0.278
CC(CCN1CCCc2nc(C)c(C)cc21)=NO[C@@H](C)c1cc(-c2c(C)cc(C)cc2C)no1	0.898
C[C@H](ON=C1[C@H]2CCn3c(=O)n(-c4ccccc4)c(=O)n3[C@H]2[C@H](O)[C@@H]2O[C@H]12)c1cn([C@H](CO)Cc2ccccc2)nn1	0.571
CCN1C(=O)[C@H]2[C@H]3[C@H](O)[C@H](O)CC(=O)[C@H]3CC[C@H]2C1=O	-0.519
C#CCCCON=C1C[C@@H](O)[C@@H](O)[C@@H]2[C@@H]3C(=O)N(c4ccc(F)cc4F)C(=O)[C@@H]3CC[C@H]12	0.335
O=C(NN=C1C[C@@H](O)[C@@H](O)[C@@H]2[C@@H]3C(=O)N(C4CCCCC4)C(=O)[C@@H]3CC[C@@H]12)OCc1ccccc1	0.193
CC(CCN1CCCCc2nc(C)c(C)cc21)=NOC[C@@H](O)COCc1ccco1	-0.0051
C=CC1=C[C@H](O)[C@@H]2O[C@@H]2C12OCCCO2	0.451
CON=C1[C@H]2CCn3c(=O)n(-c4ccccc4)c(=O)n3[C@H]2[C@H](O)[C@@H]2O[C@H]12	0.0966
